HT1080 IDH1KD tx – kills HT-1080 cells with IDH1 knockdown. HT-1080 IDH1 knockdown viability, ATP luminescence, 48 h. Potency, µM (series often up to 46.1 µM), without a hit: at the highest dose activity, negative = toxicity, actives largely listed as cytotoxic. hit rate 2% among 360,000. AID 686971;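 further: potency means the concentration at half of the fitted maximal effect; 0% = DMSO wells and -100% = cell-free medium wells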
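Knockdown cells (IDH1KD HT-1080) received compounds 2 h after plating at 750 cells/well and were kept 48 h at 37 °C in 5% FBS RPMI. A CellTiter-Glo luminescence read gave % activity for curve fitting.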
TDP1 cell noCPT – qHTS for Inhibitors of human tyrosyl-DNA phosphodiesterase 1 (TDP1): qHTS in cells in absence of CPT. DT40 Tdp1-/- hTDP1 cells, no CPT, ATP luminescence, 48 h. Potency, µM (top dose mostly 46.2 µM), for inactives: top-dose activity change, negative = growth inhibition, actives largely listed as inhibitors. hit rate 15% among 420,000; further: potency means the concentration at half of the fitted maximal effect; nearly all actives have a fitted effect of over 55% in size
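Stably hTDP1-transfected Tdp1-null chicken DT40 cells were treated with library compounds minus camptothecin and grown for at least 48 hr at 37 °C, after which cellular ATP was quantified by luminescence.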
HT1080-NT tox – kills 2HG-producing HT-1080-NT fibrosarcoma cells. HT-1080-NT fibrosarcoma viability, CellTiter-Glo ATP luminescence, 48 h. Potency, µM (highest dose often 46.1 µM), without a hit: top-dose activity, negative = less viability, most hits filed as cytotoxic. hit rate 1.6% among 360,000;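 further: NT is the 2HG producing partner of a matched IDH1 knockdown line; potency means the concentration at half of the fitted maximal effect; 0% = DMSO-treated cells and -100% = media-only wells without cells; nearly all actives have a fitted effect of over 55% in size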
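Toxicity toward the 2HG-producing NT line was scored as %Activity, normalised to DMSO and no-cell wells, from CellTiter-Glo luminescence after 48 hours' treatment.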
ELG1 repair inh – ELG1-dependent DNA repair inhibition. Potency, µM (doses to about 46.1 µM), for inactives: top-dose activity change, negative = inhibition, hits mostly inhibitors. AID 504467. HEK293T ELG1-luciferase reporter, luminescence, 16 h; DNA damage induced by 5-fluorouridine. hit rate 2.3% among 330,000; further: potency means the concentration at half of the fitted maximal effect; nearly all actives have a fitted effect of over 55% in size
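Overnight (16 hr) co-exposure of 2,000 cells/well to 5-fluorouridine and compound at 37 °C preceded detection. Luciferase was quantified via ONE-Glo luminescence; loss of signal denotes inhibition.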
DT40 TDP1 CPT – growth inhibition of DT40 Tdp1-/-;hTDP1 cells with camptothecin (screen for TDP1 inhibitors); chicken DT40 Tdp1-/-;hTDP1 cells + 20 nM CPT, ATP luminescence, 48 h; Potency, µM (series often up to 46.2 µM), for the others: at the highest dose activity change, negative = growth inhibition, most hits filed as inhibitors; hit rate 12% among 420,000; AID 686979; further: potency means the concentration at half of the fitted maximal effect; nearly all actives have a fitted effect of over 55% in size
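Chicken DT40 Tdp1-/- cells stably complemented with human TDP1 were seeded at 400 cells/well in medium containing 20 nM camptothecin, exposed to pin-transferred compounds, and grown at 37 °C for at least 48 hr. Viability was read as ATP luminescence.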
IL1B secr inh – inhibitors of inflammasome signaling (IL-1 beta secretion). THP-1 LPS/ATP IL-1B secretion, AlphaLISA, 16 h; stronger effect = lower value. activity change, % at 57.5 µM. hit rate 4.7% among 360,000. AID 743279; in the data active means activity change below about -50%; inconclusive means mostly about -30% to -49%
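Secreted IL-1B measured by AlphaLISA bead assay after 16 h compound exposure of THP-1 cells; compounds (final up to 57.5 uM) added 1 h before LPS (250 ng/mL) and ATP (1.25 mM) stimulation; lower signal means less secretion.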
Numbers without * were called inactive; ? = inconclusive; . = no result given; [ ] = another dose, or the depositor's remark. Compounds with a hit are over-represented: about 19% of the library has one in this group of screens. Unless noted, the call rests on the fitted dose curve; in most records, active means well fitted curve in the direction sought with a large enough effect; inconclusive means small, poorly fitted or top-dose-only effect, or another doubt; inactive means no such curve, though single readings can be large; an effect the other way counts as inactive or inconclusive. Unless noted, on the % scale 0 is the no-effect control and ±100 the full control effect.

SMILES	HT1080 IDH1KD tx	TDP1 cell noCPT	HT1080-NT tox	ELG1 repair inh	DT40 TDP1 CPT	IL1B secr inh
CCCCNC(=O)c1cc2n(n1)C(C(F)(F)F)CC(c1ccccc1)N2 (stereo not given)	5.5%	-10.9%	-1.6%	-0.7%	-23.8%	-9.4
COc1ccc(C(NC(=O)C2CCN(Cc3ccc(Oc4ccccc4)cc3)CC2)c2ccccn2)cc1 (stereo not given)	23.1µM*	16.4µM*	14.6µM*	.	16.4µM*	?
COCCn1nnnc1C(c1cccs1)N1CCN(c2cc(C)ccc2C)CC1 (stereo not given)	-29.9%	?	-21.2%	?	?	-52.9*
CCCN(C(=O)COc1ccc(Cl)cc1Cl)c1c(N)n(Cc2ccccc2)c(=O)[nH]c1=O	6.0%	?	5.4%	6.6%	?	4.1
CCOC(=O)c1sc2ncn(CC(=O)Nc3cc(C)on3)c(=O)c2c1C	18.0%	1.8%	7.6%	9.7%	-10.2%	-10.0
CC(C)(C)NC(=O)C1(C)CCC(=O)N1CC(F)(F)F (stereo not given)	1.1%	14.7%	20.5%	.	0.3%	12.9
COc1ccc(C(=O)NCCN2CCC(n3c(=O)[nH]c4ccccc43)CC2)cc1F	0.0%	-28.4%	-7.7%	.	-25.4%	.
Cc1c(Cl)cccc1-n1ncc(C(=O)Nc2ccc(Br)cc2F)c1C1CCNCC1	.	5.17µM*	.	.	4.11µM*	.
O=C(NCCc1ccccc1)c1ccc2c(c1)S(=O)(=O)c1cc(Cl)ccc1C2=O	8.3%	-94.4%	5.4%	?	20.6µM*	4.7
Cc1cc2nc(N3CCN(C(=O)c4ccco4)CC3)sc2cc1C	-23.6%	20.6µM*	-26.5%	?	?	-13.8
CN1CCN(c2ccccc2NC(=O)c2cccc([N+](=O)[O-])c2)CC1	4.4%	-13.6%	-3.6%	-13.2%	-5.3%	12.3
O=C(CC1C(=O)NCCN1C(=O)c1ccc([N+](=O)[O-])cc1)Nc1ccc(F)cc1 (stereo not given)	1.4%	11.3%	11.8%	17.8%	2.7%	-15.8
Cc1ccc(Cl)cc1N1CCN(C(=S)NCc2ccco2)CC1	-28.2%	18.4µM*	?	?	-7.2%	-82.4*
Cc1cccc(CSc2ncc(CO)n2Cc2ccc(F)cc2)c1	.	16.4µM*	.	.	20.6µM*	.
Cc1ccc(C)c(NCCC#N)c1	4.7%	1.9%	6.6%	12.7%	21.2%	9.6
Cc1ccc(Cc2c(C)nn(-c3nc(C)c(C(=O)N4CCCCC4C)s3)c2C)cc1 (stereo not given)	.	14.6µM*	.	.	?	.
COc1ccccc1N1CCN(C(=O)c2cc3c(C)nc4ccccc4c3o2)CC1	-24.4%	4.11µM*	?	13µM*	6.51µM*	-27.5
CSc1ccccc1C(=O)OCC(=O)Nc1c(C)n(C)n(-c2ccccc2)c1=O	2.7%	-8.8%	12.6%	.	4.1%	-11.7
CC1CCN(C(=O)c2ccc(S(=O)(=O)Cc3ccccc3F)c([N+](=O)[O-])c2)CC1	?	16.4µM*	-13.9%	20.6µM*	?	-117.4*
CC(=O)Oc1cccc(C(=O)Nc2ccc(NC(=O)c3cccs3)cc2)c1	-29.8%	?	?	?	?	-28.9
Cc1ccc(-c2nnc(-c3cc(C)on3)o2)cc1	10.5%	-18.8%	8.5%	?	?	-15.8
CCCN1CCN(C(=O)Cn2nc(CC)n3c(cc4sccc43)c2=O)CC1	7.7%	0.6%	12.3%	?	7.1%	-18.4
Cc1cccc(C2(c3cccc(C)c3)CC2C(=O)Nc2ccc([N+](=O)[O-])cc2O)c1 (stereo not given)	?	5.17µM*	?	23.8%	8.2µM*	-97.9*
COCCNc1nc(Nc2ccc(C)cc2C)c2sccc2n1	?	1.46µM*	?	.	1.84µM*	18.2
CCc1cccc(NS(=O)(=O)c2c(C)nc3sc(CC)nn3c2=O)c1	0.8%	20.6µM*	8.9%	-12.0%	?	23.0
SMILES	HT1080 IDH1KD tx	TDP1 cell noCPT	HT1080-NT tox	ELG1 repair inh	DT40 TDP1 CPT	IL1B secr inh
O=C(NC(NC(=S)N1CCOCC1)C(Cl)(Cl)Cl)c1ccc(Cl)cc1 (stereo not given)	?	4.11µM*	-28.4%	?	3.66µM*	1.3
Cn1cc(CNC(=O)c2cc(-c3ccccc3)nc3ccc(Br)cc23)cn1	9.3%	?	4.7%	-2.3%	-4.6%	3.7
COc1ccc(C(=O)NCCS(=O)(=O)N2CCc3ccccc3C2)cc1OC	15.9%	-20.9%	17.0%	1.3%	-2.0%	9.8
COc1cccc(CN2C(=O)c3ccccc3Sc3ccc(C(=O)N(C)Cc4ccccc4)cc32)c1	.	18.4µM*	.	.	?	.
CCc1nn2c(=O)cc(COC(=O)c3ccc(NC(=O)C4CCCCC4)cc3)nc2s1	.	18.4µM*	.	.	?	.
COc1ccccc1/C=C(/NC(=O)c1ccc(Cl)cc1Cl)C(=O)O	0.8%	16.8%	-6.8%	-3.7%	-28.9%	26.2
COC(=O)c1cc(=O)n(Cc2ccco2)c(=Nc2ccc(F)cc2)s1	?	?	23.1µM*	?	20.6µM*	-18.3
COc1ccc(-c2noc(N(c3cccc(Cl)c3)c3nc(-c4ccc(OC)c(OC)c4)no3)n2)cc1OC	.	-11.8%	.	.	-4.1%	.
Cc1ccc2nc(SCC(=O)NCC3Cc4cccc(-c5nc(C)cnc5C)c4O3)[nH]c2c1 (stereo not given)	.	-5.7%	.	.	-5.8%[9.04 µM]	.
Cc1ccccc1N(C(=O)c1snc(C(N)=O)c1N)C(C(=O)NCc1ccccc1)c1ccc(O)cc1 (stereo not given)	?	25.9µM*	?	?	23.1µM*	-100.0*
CC(=O)c1ccc(NC(=O)c2sc(-n3nc(C)c(Cc4ccccc4)c3C)nc2C)cc1	.	16.4µM*	.	.	23.1µM*	.
COc1ccc(NC(=O)CCc2c(C)nn(-c3ccc(N4CCOCC4)nn3)c2C)cc1Cl	.	?	.	.	-13.6%	.
CCc1ccc2c(CN3CCc4cc(OC)c(OC)cc4C3)cc(=O)oc2c1	-17.9%	23.1µM*	-2.1%	?	?	-0.3
C=CCN(Cc1nc(-c2ccccc2)no1)C(=O)c1ccco1	1.5%	?	0.0%	17.5%	-27.3%	-6.9
Cc1nc(-c2ccccc2)sc1C(=O)/C=C/c1ccc(Cl)cc1	11.3%	23.1µM*	8.4%	13.8%	14.6µM*	-85.5*
CCCOc1ccc(C(=O)N(Cc2cccs2)c2ccc(C)cc2)cc1	.	-24.8%	.	.	-22.4%	.

Source: PubChem (National Center for Advancing Translational Sciences (NCATS))
